uPA generation – cell surface uPA generation inhibition; AID 540303; 0.31% of 330,000 active; Potency, µM (doses to about 38.3 µM), inactives show at the top dose activity change, negative = inhibition, most hits filed as inhibitors; cell surface uPA generation assay, qHTS; active means well fitted inhibition curve with a large enough effect; inconclusive means small, poorly fitted or top-dose-only effect; inactive means no such curve, though single readings can be large or run the other way; tested in mouse RAW 264.7 cells; further: potency means the concentration at half of the fitted maximal effect; nearly all actives have a fitted effect of over 55% in size
HT1080-NT tox – kills 2HG-producing HT-1080-NT fibrosarcoma cells; HT-1080-NT fibrosarcoma viability, CellTiter-Glo ATP luminescence, 48 h; Potency, µM (top dose mostly 46.1 µM), inactives show top-dose activity, negative = less viability, usual class: cytotoxic; 1.6% of 360,000 active;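 further: NT is the 2HG producing partner of a matched IDH1 knockdown line; potency means the concentration at half of the fitted maximal effect; 0% = DMSO-treated cells and -100% = media-only wells without cells; nearly all actives have a fitted effect of over 55% in size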
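750 cells/well, RPMI + 5% FBS; 2 h settle, compound pin-transfer, 48 h at 37 degrees C. CellTiter-Glo 10 min RT, luminescence. Normalized to DMSO and media-only wells.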
HT1080 IDH1KD tx – HT-1080 IDH1 knockdown cell toxicity (counter line); HT-1080 IDH1 knockdown viability, ATP luminescence, 48 h; Potency, µM (series often up to 46.1 µM), without a hit: at the highest dose activity, negative = toxicity, hits mostly cytotoxic; 2% of 360,000 active; AID 686971;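 further: potency means the concentration at half of the fitted maximal effect; 0% = DMSO wells and -100% = cell-free medium wells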
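CellTiter-Glo luminescence after 48 h compound exposure at 37 degrees C of IDH1-knockdown HT-1080 cells in 5% FBS RPMI. %Activity scaled between DMSO wells and cell-free media wells, with curves fitted and assigned curve classes.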
IL1B secr inh – inflammasome signaling inhibition, IL-1 beta readout | THP-1 LPS/ATP IL-1B secretion, AlphaLISA, 16 h; hits give low values | activity change, % at 57.5 µM | 4.7% of 360,000 active; in the data active means activity change below about -50%; inconclusive means mostly about -30% to -49%
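Secreted IL-1B measured by AlphaLISA bead assay after 16 h compound exposure of THP-1 cells; compounds (final up to 57.5 uM) added 1 h before LPS (250 ng/mL) and ATP (1.25 mM) stimulation; lower signal means less secretion.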
TDP1 cell noCPT – qHTS for Inhibitors of human tyrosyl-DNA phosphodiesterase 1 (TDP1): qHTS in cells in absence of CPT; AID 686978, 2013; DT40 Tdp1-/- hTDP1 cells, no CPT, ATP luminescence, 48 h; Potency, µM (series often up to 46.2 µM), for inactives: top-dose activity change, negative = growth inhibition, usual class: inhibitors; 15% of 420,000 active; further: potency means the concentration at half of the fitted maximal effect; nearly all actives have a fitted effect of over 55% in size
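Growth of hTDP1-complemented DT40 Tdp1-knockout cells is measured by ATP luminescence after at least 48 hr compound exposure at 37 °C, with DMSO substituting for the 20 nM CPT used in the parallel screen.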
DT40 TDP1 CPT – growth inhibition of DT40 Tdp1-/-;hTDP1 cells with camptothecin (screen for TDP1 inhibitors). chicken DT40 Tdp1-/-;hTDP1 cells + 20 nM CPT, ATP luminescence, 48 h. Potency, µM (titrated, usually from 46.2 µM), for the others: at the top dose activity change, negative = growth inhibition, most hits filed as inhibitors. 12% of 420,000 active. AID 686979; further: potency means the concentration at half of the fitted maximal effect; nearly all actives have a fitted effect of over 55% in size
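Chicken DT40 Tdp1-/- cells stably complemented with human TDP1 were seeded at 400 cells/well in medium containing 20 nM camptothecin, exposed to pin-transferred compounds, and grown at 37 °C for at least 48 hr. Viability was read as ATP luminescence.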
* = called active by the depositor; ? = inconclusive; . = not tested or not shown. In the library only some 19% were active in any assay of this set; here they are far more common. Unless noted, the call rests on the fitted dose curve; in most records, active means well fitted curve in the direction sought with a large enough effect; inconclusive means small, poorly fitted or top-dose-only effect, or another doubt; inactive means no such curve, though single readings can be large; an effect the other way counts as inactive or inconclusive. Unless noted, on the % scale 0 is the no-effect control and ±100 the full control effect.

SMILES	uPA generation	HT1080-NT tox	HT1080 IDH1KD tx	IL1B secr inh	TDP1 cell noCPT	DT40 TDP1 CPT
CCOC(=O)c1cnc2ccc(C(=O)OC)cc2c1Nc1ccc(C(=O)O)cc1	-9%	9%	-29%	22	-8%	-16%
COc1ccc(Cn2c(/C=C/c3ccccc3)nc3ccccc32)cc1	.	11µM*	?	-78*	-27%	?
Cc1cccc(C(=O)CC(=O)c2cc(Cl)ccc2O)c1	-9%	?	?	75	4.1µM*	3.3µM*
CN(Cc1c(F)cccc1Cl)C(=O)CNC(=O)c1sc2ccccc2c1Cl	-1%	-2%	-6%	-52*	-24%	-21%
Cn1c(=O)[nH]c(=O)c2c1nc(N1CCCCCC1)n2CCOc1ccccc1	-6%	9%	-1%	17	23µM*	-26%
CN(C)S(=O)(=O)N1CCC(Oc2ccc(C(=O)NCC(C)(C)CO)cc2)CC1	.	-12%	-13%	21	?	9%
O=[N+]([O-])c1cccnc1N/N=C/c1ccccc1O	3%	?	?	47	9.2µM*	?
CCOC(=O)N1CCC(Nc2ncnc3c2cnn3-c2ccc(C)cc2C)CC1	-11%	-13%	-5%	-10	8.2µM*	10µM*
CCc1ccc(NC(=O)c2sc3ncnc(N(C)C4CCCCC4)c3c2C)cc1	.	.	.	.	21µM*	18µM*
O=C(COC(=O)c1ccccc1NCCO)Nc1cc(C(F)(F)F)ccc1N1CCOCC1	-3%	-4%	?	-27	?	18µM*
CCN(C(=O)CN(C)S(=O)(=O)c1ccc2c(c1)c(=O)n(C)c(=O)n2C)c1ccc(OC)cc1	.	.	.	.	23µM*	-17%
CCOc1ccc(NC(=O)CSc2nccn(-c3ccc4c(c3)OCCO4)c2=O)cc1	-1%	-3%	-6%	8	15µM*	-27%
CC(=O)c1ccc(N2CCN(c3ccc(S(=O)(=O)NCCN(C)C)cc3[N+](=O)[O-])CC2)cc1	-7%	0%	1%	9	?	?
O=C(CNc1cccc([N+](=O)[O-])c1)N/N=C/c1ccc([N+](=O)[O-])o1	-17%	?	?	-67*	2.6µM*	2.9µM*
O=C(c1ccc(S(=O)(=O)NCC2CCCO2)cc1)N1CCN(c2cccc(Cl)c2)CC1 (configuration not stated)	?	0%	0%	34	15µM*	15µM*
CC(C)CCNC(=O)Cc1ccc(Nc2nc(=S)[nH]c3ccccc23)cc1	-2%	-4%	2%	-65*	?	-18%
N#CCc1ccc(NC(=O)Nc2cccc(Cl)c2)cc1	3%	-2%	2%	-30	?	16µM*
O=C(COCc1cc(-c2ccco2)on1)Nc1cccc(O)c1	.	.	.	.	-21%	-25%
CC(C)(C)NCc1cc(Cl)ccc1OCc1ccccc1F	-1%	-24%	-26%	-144*	?	-40%
CCOc1ccc(C2c3c(oc4cc(C)c(C)cc4c3=O)C(=O)N2c2ccccn2)cc1 (configuration not stated)	.	.	.	.	-2%	15%
C[C@H](O)[C@@H]1CN2CCc3c([nH]c4ccccc34)[C@@H]2C[C@@H]1N(C)C(=S)Nc1ccc(C#N)cc1	.	-15%	-20%	-22	?	?
Cc1ccc(-c2nc3cc(NC(=O)Cc4ccc(Cl)cc4)ccc3o2)cc1	.	.	.	.	-3%	-21%
CC(=O)N1CCOc2ccc(S(=O)(=O)N3CCC(C(=O)NCc4ccc(F)cc4)CC3)cc21	-4%	-1%	-5%	-18	4%	3%
CC(NC(=O)Cc1ccsc1)c1ccc(Cl)cc1Cl (configuration not stated)	-1%	-8%	-12%	-14	-16%	-22%
CNc1nc(-c2c[nH]c3ccccc23)cs1	-1%	?	?	?	?	?
SMILES	uPA generation	HT1080-NT tox	HT1080 IDH1KD tx	IL1B secr inh	TDP1 cell noCPT	DT40 TDP1 CPT
Nc1nc2c(ncn2[C@@H]2O[C@H](COP(=O)(O)OP(=O)(O)O)[C@@H](O)[C@H]2O)c(=O)[nH]1	.	.	.	.	-15%	-16%
Cn1ccsc1=NC(=O)c1cc(S(=O)(=O)N2CCOCC2)ccc1F	-4%	5%	3%	-6	-10%	-12%
O=C1[C@H]2[C@@H](c3ccccc3)N[C@]3(CCCN(Cc4ccc(Cl)cc4)C3=O)[C@H]2C(=O)N1Cc1ccccc1	.	-18%	-29%	?	8.2µM*	23µM*
Clc1ccc(OCc2nc(-c3ccccn3)no2)c(Br)c1	3.5µM*	-19%	-28%	-21	?	-23%
Cn1c(=O)c2[nH]c(CN(Cc3ccccc3)Cc3ccccc3)nc2n(C)c1=O	4%	1%	0%	24	15µM*	10µM*
CC(C)(C)c1ccc(S(=O)(=O)NC(=O)C2(C)CCN2C(=O)C2(c3ccccc3)CC2)cc1 (configuration not stated)	.	9%	6%	0	-7%	-9%
COc1ccc(CCNC(=S)N2CCC(C(=O)c3ccc(F)cc3)CC2)cc1OC	-19%	-17%	?	-13	?	?
Cc1ccccc1N(C)C(=O)C1CCCN(c2ncnc3c2nc2n3CCCCC2)C1 (configuration not stated)	10%	12%	12%	31	23µM*	?
COc1cc(/C=C2/SC(=S)N(CCC(=O)N3CCN(C)CC3)C2=O)cc(OC)c1OC	.	-2%	-8%	-13	23µM*	?
O=C(/C=C/c1ccccc1)CCN1CCOCC1	34%	?	18µM*	-84*	1.5µM*	0.92µM*
CCC1(C2CCN(C(=O)c3ccccc3Cl)CC2)NC(=O)N(CCc2scnc2C)C1=O (configuration not stated)	.	.	.	.	-9%	19%
CC(=O)Nc1ccc(S(=O)(=O)NC2CC(=O)N(c3ccc(C)c(C)c3)C2)cc1 (configuration not stated)	-10%	6%	10%	-10	?	?
O=C(NC1CCCc2c1cnn2-c1ccc(F)cc1F)c1ccccc1N1CCOCC1 (configuration not stated)	-5%	-1%	-3%	4	23µM*	?
Cc1cccn2cc(-c3ccc(S(=O)(=O)N4CCOCC4)cc3)nc12	-1%	?	-19%	29	16µM*	?
CCN(CC(=O)Nc1ccc(NC(C)=O)cc1)C(=O)/C=C/c1cn(-c2ccccc2)nc1-c1ccc(F)cc1	-6%	3%	-11%	16	-1%	2%
CCCC(=O)Nc1nnc(S(=O)(=O)N(CC)c2ccc(OC)cc2)s1	-4%	-16%	-22%	-1	-18%	1%
COc1ccc(OC)c(NC(=O)CSc2nc(=O)n(Cc3ccccn3)c3c2CCC3)c1	5%	-1%	-7%	-6	-7%	-4%
CCOc1ccc(CSC2=NCCN2)cc1Cl	-11%	?	-17%	-19	15µM*	?
CC(OC(=O)Cc1n[nH]c(=O)c2ccccc12)C(=O)Nc1cccc([N+](=O)[O-])c1 (configuration not stated)	-1%	-1%	11%	15	-21%	-19%
CCN(CC)Cc1c(O)ccc2c(=O)c(-c3ccccc3OC)coc12	0%	16%	15%	11	-5%	0%

Bioassay records (PubChem)
